Assay results from PubChem BioAssay AID1159580 (chemical genetic matrix, 2015).
Among all 5,500 compounds or so, about 2,000 (36%) were called active. Another 18% or so got no clear call; they are omitted. Rule as the data show it: active = normalized growth mostly below about 0.91 (no sharp cut-off); inconclusive = no clear call, values can overlap the other calls; inactive = mostly above about 0.92. Some of the results follow.

Experiment: chemical genetic growth profiling, strain panel (AID 1159580);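 also: tested at 20 µM; growth read once vehicle control cultures reached saturation at 30 °C; 1 = growth at the plate median or of vehicle wells; lower values mean less growth of the strain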
Conditions: growth OD

Measured: normalized growth

CC(C)CCCC(C)[C@H]1CCC2C3C(=O)C=C4C[C@@H](O)CC[C@]4(C)C3CC[C@@]21C (stereo partly drawn)
inactive: S. cerevisiae deletion strains, locus YJL187C, strain SWE1, active compounds read low 1 | S. cerevisiae deletion strains, locus YJR043C, strain POL32, active compounds read low 1.01 | S. cerevisiae deletion strains, locus YJR066W, strain TOR1, active compounds read low 0.948 | S. cerevisiae deletion strains, locus YKL009W, strain mrt4, active compounds read low 1.07 | S. cerevisiae deletion strains, locus YKL068W, active compounds read low 1.01 | S. cerevisiae deletion strains, locus YKL085W, strain MDH1 (second series), active compounds read low 1.03 | S. cerevisiae deletion strains, locus YKL085W, strain MDH1, active compounds read low 1.03 | S. cerevisiae deletion strains, locus YKL160W, strain elf1, active compounds read low 0.981 | S. cerevisiae deletion strains, locus YKR001C, strain vps1, active compounds read low 1.05 | S. cerevisiae deletion strains, locus YKR026C, strain gcn3, active compounds read low 0.996 | S. cerevisiae deletion strains, locus YKR091W, strain srl3, active compounds read low 1 | S. cerevisiae deletion strains, locus YLL001W, strain dnm1, active compounds read low 0.998 | S. cerevisiae deletion strains, locus YLL026W, active compounds read low 1.01 | S. cerevisiae deletion strains, locus YLL041C, strain sdh2, active compounds read low 0.991 | S. cerevisiae deletion strains, locus YLR027C, strain aat2, active compounds read low 0.989 | S. cerevisiae deletion strains, locus YLR039C, strain RIC1, active compounds read low 1.08 | S. cerevisiae deletion strains, locus YLR058C, strain SHM2, active compounds read low 1.06 | S. cerevisiae deletion strains, locus YLR102C, strain apc9, active compounds read low 1.03 | S. cerevisiae deletion strains, locus YLR113W, strain HOG1, active compounds read low 0.975 | S. cerevisiae deletion strains, locus YLR221C, strain rsa3, active compounds read low 0.981 | S. cerevisiae deletion strains, locus YLR258W, strain gsy2, active compounds read low 1.02 | S. cerevisiae deletion strains, locus YLR262C, strain YPT6 (second series), active compounds read low 0.972 | S. cerevisiae deletion strains, locus YLR262C, strain YPT6, active compounds read low 1.09 | S. cerevisiae deletion strains, locus YLR268W, strain sec22, active compounds read low 1.07 | S. cerevisiae deletion strains, locus YLR320W, strain mms22, active compounds read low 1.03 | S. cerevisiae deletion strains, locus YLR330W, strain CHS5, active compounds read low 1.02 | S. cerevisiae deletion strains, locus YLR342W, strain FKS1 (second series), active compounds read low 1.07 | S. cerevisiae deletion strains, locus YLR342W, strain FKS1, active compounds read low 1 | S. cerevisiae deletion strains, locus YLR357W, strain rsc2, active compounds read low 1.06 | S. cerevisiae deletion strains, locus YLR370C, strain arc18, active compounds read low 0.984 | S. cerevisiae deletion strains, locus YLR371W, strain rom2, active compounds read low 1.03 | S. cerevisiae deletion strains, locus YLR384C, strain iki3, active compounds read low 0.997 | S. cerevisiae deletion strains, locus YLR418C, strain cdc73, active compounds read low 1.04 | S. cerevisiae deletion strains, locus YML016C, strain PPZ1, active compounds read low 1.03 | S. cerevisiae deletion strains, locus YML032C, strain rad52, active compounds read low 1.02 | S. cerevisiae deletion strains, locus YML120C, strain ndi1, active compounds read low 0.965 | S. cerevisiae deletion strains, locus YML124C, strain tub3, active compounds read low 1.02 | S. cerevisiae deletion strains, locus YMR058W, strain fet3, active compounds read low 0.992 | S. cerevisiae deletion strains, locus YMR078C, strain ctf18, active compounds read low 1.05 | S. cerevisiae deletion strains, locus YMR125W, strain sto1, active compounds read low 1.01 | S. cerevisiae deletion strains, locus YMR129W, active compounds read low 0.989 | S. cerevisiae deletion strains, locus YMR205C, strain PFK2, active compounds read low 1.05 | S. cerevisiae deletion strains, locus YMR223W, strain ubp8, active compounds read low 1.02 | S. cerevisiae deletion strains, locus YMR231W, strain pep5, active compounds read low 1 | S. cerevisiae deletion strains, locus YMR307W, strain GAS1, active compounds read low 1.11 | S. cerevisiae deletion strains, locus YNL067W, strain RPL9B, active compounds read low 1.02 | S. cerevisiae deletion strains, locus YNL071W, strain lat1, active compounds read low 0.993 | S. cerevisiae deletion strains, locus YNL183C, strain NPR1, active compounds read low 0.937 | S. cerevisiae deletion strains, locus YNL209W, strain ssb2, active compounds read low 1 | S. cerevisiae deletion strains, locus YNL233W, strain BNI4, active compounds read low 1.02 | S. cerevisiae deletion strains, locus YNL248C, strain rpa49, active compounds read low 0.934 | S. cerevisiae deletion strains, locus YNL250W, strain rad50, active compounds read low 1.03 | S. cerevisiae deletion strains, locus YNL271C, strain bni1, active compounds read low 1.05 | S. cerevisiae deletion strains, locus YNL298W, strain CLA4, active compounds read low 1.04 | S. cerevisiae deletion strains, locus YNL307C, strain MCK1, active compounds read low 1.05 | S. cerevisiae deletion strains, locus YNL322C, strain KRE1 (second series), active compounds read low 0.98 | S. cerevisiae deletion strains, locus YNR049C, strain mso1, active compounds read low 0.996 | S. cerevisiae deletion strains, locus YNR052C, strain pop2, active compounds read low 1.03 | S. cerevisiae deletion strains, locus YOL012C, strain htz1 1.19 | S. cerevisiae deletion strains, locus YOL147C, strain pex11, active compounds read low 1.01 | S. cerevisiae deletion strains, locus YOR001W, strain rrp6, active compounds read low 0.994 | S. cerevisiae deletion strains, locus YOR061W, strain CKA2, active compounds read low 1.05 | S. cerevisiae deletion strains, locus YOR069W, strain VPS5, active compounds read low 1.02 | S. cerevisiae deletion strains, locus YOR070C, strain gyp1, active compounds read low 0.999 | S. cerevisiae deletion strains, locus YOR080W, strain dia2, active compounds read low 1.04 | S. cerevisiae deletion strains, locus YOR083W, strain WHI5, active compounds read low 0.969 | S. cerevisiae deletion strains, locus YOR106W, strain vam3, active compounds read low 0.978 | S. cerevisiae deletion strains, locus YOR136W, strain idh2, active compounds read low 1.04 | S. cerevisiae deletion strains, locus YOR144C, strain elg1, active compounds read low 1.02 | S. cerevisiae deletion strains, locus YOR184W, strain ser1, active compounds read low 1.06 | S. cerevisiae deletion strains, locus YOR231W, strain MKK1, active compounds read low 1 | S. cerevisiae deletion strains, locus YOR265W, strain rbl2, active compounds read low 0.996 | S. cerevisiae deletion strains, locus YOR270C, strain vph1, active compounds read low 0.907 | S. cerevisiae deletion strains, locus YOR290C, strain snf2, active compounds read low 1.07 | S. cerevisiae deletion strains, locus YOR316C, strain cot1, active compounds read low 1.04 | S. cerevisiae deletion strains, locus YPL051W, strain arl3, active compounds read low 0.981 | S. cerevisiae deletion strains, locus YPL055C, strain LGE1, active compounds read low 1.05 | S. cerevisiae deletion strains, locus YPL078C, strain atp4, active compounds read low 0.935 | S. cerevisiae deletion strains, locus YPL106C, strain sse1, active compounds read low 1.08 | S. cerevisiae deletion strains, locus YPL240C, strain hsp82, active compounds read low 0.985 | S. cerevisiae deletion strains, locus YPL241C, strain CIN2, active compounds read low 1.01 | S. cerevisiae deletion strains, locus YPL256C, strain CLN2, active compounds read low 0.989 | S. cerevisiae deletion strains, locus YPR119W, strain clb2, active compounds read low 1.03 | S. cerevisiae deletion strains, locus YPR141C, strain kar3, active compounds read low 1.03 | S. cerevisiae deletion strains, locus YPR163C, strain tif3, active compounds read low 1.03 | S. cerevisiae deletion strains, locus YPR167C, strain met16, active compounds read low 1.04 | S. cerevisiae deletion strains, strain wtn01, active compounds read low 1.03 | S. cerevisiae strains, strain wild type, active compounds read low 1.02
